# Key:
# Experiment in all cases: DAPPL (digital affinity profiling via proximity ligation, sequencing); 10 mM Tris-HCl pH 7.5, 50 mM NaCl, 1 mM DTT, 4% glycerol, room temperature, 30 min; GST-TFs on glutathione beads, 16-mer random dsDNA library, 0.1% formaldehyde crosslink after washing; high values mean tight binding
# FEV = molecular target: T1, FEV (Homo sapiens, UniProt Q99581 1-238); settings: protein: recombinant; tags: N-terminal GST; dsDNA, one strand shown
# T1 sequence: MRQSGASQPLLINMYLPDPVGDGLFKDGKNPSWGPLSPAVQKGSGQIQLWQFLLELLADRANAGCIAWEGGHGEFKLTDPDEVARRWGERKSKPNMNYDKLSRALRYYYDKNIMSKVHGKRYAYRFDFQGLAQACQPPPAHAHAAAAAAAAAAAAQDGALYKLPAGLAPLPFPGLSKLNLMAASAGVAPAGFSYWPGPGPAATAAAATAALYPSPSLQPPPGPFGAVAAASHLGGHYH
# In short: (§1)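 After expression in yeast as GST fusions, human transcription factors were bound to glutathione beads, DNA-barcoded and mixed with a tag-only sample. The pools were incubated with 200 nmole of a 16-mer random double-stranded DNA library in Tris/NaCl/DTT/glycerol buffer (30 min, room temperature), washed and crosslinked with 0.1% formaldehyde. Proximity ligation with BsaI/T4 ligase ran for 1 h at 37 °C, before PCR amplification and sequencing on an Illumina NextSeq500. Binding signal is a hexamer's read frequency for a factor divided by its frequency for the tag-only sample.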
# ETV5 = ETV5 (Homo sapiens, UniProt P41161 1-510); settings: protein: recombinant; tags: N-terminal GST; dsDNA, one strand shown
# In short: as §1
# HSF1 = HSF1 (Homo sapiens, UniProt Q00613 1-529); settings: protein: recombinant; tags: N-terminal GST; chain copies: 3; dsDNA, one strand shown
# In short: as §1
# SPIC = molecular target: T2, SPIC (Homo sapiens, UniProt Q8N5J4 1-248); settings: protein: recombinant; tags: N-terminal GST; dsDNA, one strand shown
# T2 sequence: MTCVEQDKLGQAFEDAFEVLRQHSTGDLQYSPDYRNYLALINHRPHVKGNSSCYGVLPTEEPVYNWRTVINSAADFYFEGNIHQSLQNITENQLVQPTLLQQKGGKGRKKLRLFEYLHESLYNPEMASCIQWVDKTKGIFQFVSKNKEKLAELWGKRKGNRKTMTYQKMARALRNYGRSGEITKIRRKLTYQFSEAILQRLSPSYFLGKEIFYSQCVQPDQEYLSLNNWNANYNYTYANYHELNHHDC
# In short: as §1
# ELF4 = ELF4 (Homo sapiens, UniProt Q99607 1-663); settings: protein: recombinant; tags: N-terminal GST; dsDNA, one strand shown
# In short: as §1
# ELK4 = molecular target: T3, ELK4 (Homo sapiens, UniProt P28324-2 1-405); settings: protein: recombinant; tags: N-terminal GST; dsDNA, one strand shown
# T3 sequence: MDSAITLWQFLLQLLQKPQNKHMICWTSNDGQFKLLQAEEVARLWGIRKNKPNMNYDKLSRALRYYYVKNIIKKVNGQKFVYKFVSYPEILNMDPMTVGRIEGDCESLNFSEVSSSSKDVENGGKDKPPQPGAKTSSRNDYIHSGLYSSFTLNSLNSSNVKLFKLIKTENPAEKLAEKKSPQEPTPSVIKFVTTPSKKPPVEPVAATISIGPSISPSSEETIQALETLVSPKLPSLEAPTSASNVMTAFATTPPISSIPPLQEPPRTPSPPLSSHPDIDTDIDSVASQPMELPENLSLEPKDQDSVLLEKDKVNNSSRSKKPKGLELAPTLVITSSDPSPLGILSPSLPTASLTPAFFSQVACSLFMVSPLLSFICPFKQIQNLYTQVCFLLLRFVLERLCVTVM
# In short: as §1
# ETV2 = molecular target: T4, ETV2 (Homo sapiens, UniProt O00321 1-342); settings: protein: recombinant; tags: N-terminal GST; dsDNA, one strand shown
# T4 sequence: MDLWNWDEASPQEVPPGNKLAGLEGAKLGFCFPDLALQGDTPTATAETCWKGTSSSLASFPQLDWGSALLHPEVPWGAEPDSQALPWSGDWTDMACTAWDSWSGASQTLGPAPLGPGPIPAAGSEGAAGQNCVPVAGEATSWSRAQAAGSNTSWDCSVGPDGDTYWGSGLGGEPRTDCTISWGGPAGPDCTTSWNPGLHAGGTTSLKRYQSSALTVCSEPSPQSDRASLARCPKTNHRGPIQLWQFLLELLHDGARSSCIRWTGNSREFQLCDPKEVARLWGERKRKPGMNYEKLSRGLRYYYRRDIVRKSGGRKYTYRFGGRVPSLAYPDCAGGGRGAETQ
# In short: as §1
# ELF3 = molecular target: T5, ELF3 (Homo sapiens, UniProt P78545 1-371); settings: protein: recombinant; tags: N-terminal GST; dsDNA, one strand shown
# T5 sequence: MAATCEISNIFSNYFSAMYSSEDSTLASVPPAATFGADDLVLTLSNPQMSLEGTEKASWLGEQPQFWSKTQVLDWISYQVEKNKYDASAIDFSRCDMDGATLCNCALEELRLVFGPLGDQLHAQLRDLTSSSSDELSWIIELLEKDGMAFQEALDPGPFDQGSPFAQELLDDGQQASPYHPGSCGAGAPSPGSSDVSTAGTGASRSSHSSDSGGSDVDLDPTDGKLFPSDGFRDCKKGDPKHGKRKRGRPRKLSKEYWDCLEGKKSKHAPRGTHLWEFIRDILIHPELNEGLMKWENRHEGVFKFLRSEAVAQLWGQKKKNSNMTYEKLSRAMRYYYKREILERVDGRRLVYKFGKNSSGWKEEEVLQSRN
# In short: as §1
# CRX = CRX (Homo sapiens, UniProt O43186 1-299); settings: protein: recombinant; tags: N-terminal GST; dsDNA, one strand shown
# In short: as §1
# ETV1 = ETV1 (Homo sapiens, UniProt P50549 1-477); settings: protein: recombinant; tags: N-terminal GST; dsDNA, one strand shown
# In short: as §1
# Sequence of CRX (O43186 whole entry): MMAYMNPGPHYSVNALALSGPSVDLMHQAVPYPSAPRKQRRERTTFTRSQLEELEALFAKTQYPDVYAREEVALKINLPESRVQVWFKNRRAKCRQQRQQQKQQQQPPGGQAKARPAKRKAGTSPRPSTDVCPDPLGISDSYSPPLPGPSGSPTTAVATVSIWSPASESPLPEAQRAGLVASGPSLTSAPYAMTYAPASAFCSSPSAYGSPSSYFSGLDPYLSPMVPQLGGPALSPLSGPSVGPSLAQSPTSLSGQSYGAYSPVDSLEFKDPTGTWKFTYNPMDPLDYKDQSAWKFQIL
# Sequence of ELF4 (Q99607 whole entry): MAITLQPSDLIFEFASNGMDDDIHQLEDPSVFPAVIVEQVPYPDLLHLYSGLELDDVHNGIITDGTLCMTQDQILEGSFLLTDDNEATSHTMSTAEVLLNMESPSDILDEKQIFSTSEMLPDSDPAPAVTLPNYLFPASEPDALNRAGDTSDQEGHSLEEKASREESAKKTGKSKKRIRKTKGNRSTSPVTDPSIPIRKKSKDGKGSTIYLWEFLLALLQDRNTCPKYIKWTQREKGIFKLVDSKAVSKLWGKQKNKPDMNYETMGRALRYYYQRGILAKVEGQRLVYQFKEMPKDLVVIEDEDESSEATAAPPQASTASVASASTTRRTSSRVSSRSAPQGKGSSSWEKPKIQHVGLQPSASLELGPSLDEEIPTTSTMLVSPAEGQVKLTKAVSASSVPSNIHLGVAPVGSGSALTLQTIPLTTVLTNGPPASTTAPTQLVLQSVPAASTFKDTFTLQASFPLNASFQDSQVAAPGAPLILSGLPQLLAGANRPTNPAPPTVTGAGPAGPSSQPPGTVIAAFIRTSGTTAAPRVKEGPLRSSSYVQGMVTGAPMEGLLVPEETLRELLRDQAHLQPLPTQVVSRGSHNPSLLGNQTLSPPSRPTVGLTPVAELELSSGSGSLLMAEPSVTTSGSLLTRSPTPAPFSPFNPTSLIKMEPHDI
# Sequence of ETV1 (P50549 whole entry): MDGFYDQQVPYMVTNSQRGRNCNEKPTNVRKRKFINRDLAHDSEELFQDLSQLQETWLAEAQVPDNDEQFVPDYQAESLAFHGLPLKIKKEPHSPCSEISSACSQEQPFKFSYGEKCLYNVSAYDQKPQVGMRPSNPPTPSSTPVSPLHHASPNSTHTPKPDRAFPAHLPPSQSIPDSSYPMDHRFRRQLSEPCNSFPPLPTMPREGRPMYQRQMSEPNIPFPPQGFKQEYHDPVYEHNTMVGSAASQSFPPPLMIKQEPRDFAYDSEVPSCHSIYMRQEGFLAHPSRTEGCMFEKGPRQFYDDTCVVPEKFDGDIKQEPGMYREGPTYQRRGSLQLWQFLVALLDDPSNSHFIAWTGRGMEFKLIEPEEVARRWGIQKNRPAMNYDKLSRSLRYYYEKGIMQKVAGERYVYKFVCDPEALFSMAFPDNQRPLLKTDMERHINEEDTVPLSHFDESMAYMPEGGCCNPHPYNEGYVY
# Sequence of ETV5 (P41161 whole entry): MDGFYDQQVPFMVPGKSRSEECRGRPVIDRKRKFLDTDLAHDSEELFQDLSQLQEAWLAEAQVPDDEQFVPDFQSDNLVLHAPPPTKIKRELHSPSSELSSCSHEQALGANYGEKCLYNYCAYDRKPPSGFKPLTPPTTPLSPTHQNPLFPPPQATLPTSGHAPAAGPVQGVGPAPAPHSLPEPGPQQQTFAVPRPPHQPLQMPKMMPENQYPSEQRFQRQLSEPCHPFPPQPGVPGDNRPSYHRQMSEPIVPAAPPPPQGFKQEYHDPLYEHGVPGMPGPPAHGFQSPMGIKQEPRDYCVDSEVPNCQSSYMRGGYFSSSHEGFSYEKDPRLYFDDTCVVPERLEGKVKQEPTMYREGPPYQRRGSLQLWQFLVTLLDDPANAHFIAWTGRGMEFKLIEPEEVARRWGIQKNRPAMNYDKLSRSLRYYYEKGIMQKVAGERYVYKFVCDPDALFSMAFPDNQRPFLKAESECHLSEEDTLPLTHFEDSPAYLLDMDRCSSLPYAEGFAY
# Sequence of HSF1 (Q00613 whole entry): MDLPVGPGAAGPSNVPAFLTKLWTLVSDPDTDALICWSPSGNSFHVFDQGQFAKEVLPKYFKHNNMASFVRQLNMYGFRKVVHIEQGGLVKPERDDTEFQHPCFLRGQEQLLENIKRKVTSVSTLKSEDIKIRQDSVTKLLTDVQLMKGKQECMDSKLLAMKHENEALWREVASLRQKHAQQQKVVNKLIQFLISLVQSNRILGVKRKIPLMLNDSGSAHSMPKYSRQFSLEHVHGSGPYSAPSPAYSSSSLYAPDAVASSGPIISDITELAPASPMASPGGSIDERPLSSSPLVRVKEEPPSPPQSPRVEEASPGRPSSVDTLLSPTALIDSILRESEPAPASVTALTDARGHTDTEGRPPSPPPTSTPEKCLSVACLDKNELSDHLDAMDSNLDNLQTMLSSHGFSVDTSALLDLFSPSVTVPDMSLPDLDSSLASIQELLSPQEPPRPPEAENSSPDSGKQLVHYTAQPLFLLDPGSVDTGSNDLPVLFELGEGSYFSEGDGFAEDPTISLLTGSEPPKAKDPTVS
sequence,measurement,setting,value
ATTAAC,binding signal,FEV,"1.27 fold enrichment (6-mer frequency, TF over GST control)"
same,binding signal,ETV5,"1.27 fold enrichment (6-mer frequency, TF over GST control)"
same,binding signal,HSF1,"2.07 fold enrichment (6-mer frequency, TF over GST control)"
same,binding signal,SPIC,"1.3 fold enrichment (6-mer frequency, TF over GST control)"
same,binding signal,ELF4,"1.3 fold enrichment (6-mer frequency, TF over GST control)"
same,binding signal,ELK4,"1.25 fold enrichment (6-mer frequency, TF over GST control)"
same,binding signal,ETV2,"1.21 fold enrichment (6-mer frequency, TF over GST control)"
same,binding signal,ELF3,"1.29 fold enrichment (6-mer frequency, TF over GST control)"
same,binding signal,CRX,"3.36 fold enrichment (6-mer frequency, TF over GST control)"
same,binding signal,ETV1,"1.27 fold enrichment (6-mer frequency, TF over GST control)"

# Source: article PMC7862700, “An all-to-all approach to the identification of sequence-specific readers for epigenetic DNA modifications on cytosine”
